Source: PubChem BioAssay (Tox21)
Values joined by “and” are separate entries in the source; they are usually repeats but may differ in a detail not shown here. Equal entries are not always repeated. Records with an inconclusive call do not appear. Active and inactive are the calls of the source. Unless noted, calls come from the whole dose curve; as a rule, active = well fitted curve in the direction sought with a large enough effect in the repeat runs; inconclusive = weak or mixed curves; inactive = no such curve, though single readings can be large; an effect the other way counts as inactive or inconclusive.

Assays:
[1] = qHTS assay for small molecule agonists of the p53 signaling pathway (AID 651631; calls by dose curve; note: nearly all actives have a fitted effect of over 15% in size; note: potency is the fitted concentration of half-maximal effect)
Outline: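 HCT-116 cells carrying a stable p53 response element–beta-lactamase reporter were plated, rested 5 h at 37 °C, then exposed to compound in DMSO for 16 h at 37 °C; reporter activity was read as FRET substrate fluorescence after 2 h at room temperature.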

[2] = qHTS assay for small molecules that induce genotoxicity in human embryonic kidney cells expressing luciferase-tagged ATAD5 (AID 651632); note: nearly all actives have a fitted effect of over 15% in size
Outline: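 Increased luciferase signal from ATAD5-tagged reporter cells indicates DNA-damage-driven ATAD5 induction. HEK293T cells are treated for 16 hr at 37C before detection with Amplite.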

[3] = qHTS assay for small molecule agonists of the p53 signaling pathway - cell viability (AID 651633; calls by dose curve; note: nearly all actives have a fitted effect of over 30% in size; note: potency is the fitted concentration of half-maximal effect)
Outline: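 p53RE-bla cells were treated with compound for 16 hours at 37 C. Cytotoxicity was then measured as CellTiter-Glo luminescence after 30 min at room temperature.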

[4] = qHTS assay for small molecules that induce genotoxicity in human embryonic kidney cells expressing luciferase-tagged ATAD5 - cell viability (AID 651634; calls by dose curve; note: nearly all actives have a fitted effect of over 25% in size; note: potency is the fitted concentration of half-maximal effect)
Outline: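 Cytotoxicity counterscreen in HEK293T cells bearing an ATAD5-luciferase reporter: live-cell protease activity measured by CellTiter-Fluor fluorescence after 15.5 hr compound exposure.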

[5] = qHTS assay for small molecule disruptors of the mitochondrial membrane potential - cell viability (AID 720634; calls by dose curve; note: nearly all actives have a fitted effect of over 20% in size; note: potency is the fitted concentration of half-maximal effect)
Outline: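 After overnight attachment at 37 C, HepG2 cells received compound or DMSO vehicle for 1 hr. Viability is then taken from ATP-driven luminescence following a 30 min room-temperature CellTiter-Glo step.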

[6] = qHTS assay to test for compound auto fluorescence at 590 nm (red) in HepG2 cells (AID 720674)
Outline: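 Fluorescence at 590 nm emission following 540 nm excitation was recorded from HepG2 wells one hour after compound transfer, with DMSO-only wells as vehicle and Rose Bengal sodium equivalency as the scale.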

[7] = qHTS assay to test for compound auto fluorescence at 535 nm (green) in HepG2 cells (AID 720675)
[8] = qHTS assay to test for compound auto fluorescence at 460 nm (blue) in HEK293 cells (AID 720678)
Outline: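 Blue read-out at excitation 405 nm and emission 460 nm follows overnight compound exposure of HEK293 cells at 37C in 5% CO2. Activity is given as auto fluorescence equivalency to triamterene.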

[9] = qHTS assay to test for compound auto fluorescence at 590 nm (red) in HEK293 cells (AID 720679)
Outline: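 Red channel, Ex/Em 540/590nm; signal expressed as equivalency to Rose Bengal sodium. HEK293, 2,000 cells/well, 10% dialyzed FBS; 23 nL compound pinned after 4-5 hr attachment; overnight 37C/5% CO2 before reading.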

[10] = qHTS assay for small molecule disruptors of the mitochondrial membrane potential (AID 720635); note: potency is the fitted concentration of half-maximal effect
Outline: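 HepG2 cells exposed to compound 1 hr at 37C, then Mito-MPS dye 30 min. Ratio read of aggregate (540/590 nm) versus monomer (490/535 nm) fluorescence.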
% is set by controls: 0 for no effect and ±100 for the full control effect.

CO[C@H]1C=CO[C@@]2(C)Oc3c(C)c(O)c4c(O)c(cc(O)c4c3C2=O)NC(=O)/C(C)=C\C=C/[C@H](C)[C@H](O)[C@@H](C)[C@@H](O)[C@@H](C)[C@H](OC(C)=O)[C@@H]1C
inactive: Potency [1] | Potency [2] | Potency [3] | Potency [4] | Potency [5] | Potency [6] | Potency [7] | Potency [8] | Potency [9]

C/C=C/C(=O)Oc1c(CCCCCC(C)C)cc([N+](=O)[O-])cc1[N+](=O)[O-]
inactive: Potency [2] | Potency [6] | Potency [7] | Potency [8] | Potency [9]
active: Potency [1] 0.864 µM | Potency [3] 15.4 µM | Potency [4] 19.3 µM | Potency [5] 3.06 µM | Potency [10] 0.109 µM

CC(=O)Oc1ccc(C2(c3ccc(OC(C)=O)cc3)C(=O)Nc3ccccc32)cc1
active: Potency [1] 211 nM and 237 nM | Potency [3] 150 nM and 266 nM
inactive: Potency [2] | Potency [4] | Potency [6] | Potency [7] | Potency [8] | Potency [9]

CCc1cccc(C)c1
inactive: Potency [1] | Potency [2] | Potency [3] | Potency [4] | Potency [5] | Potency [6] | Potency [7] | Potency [8] | Potency [9]

C=C(C)C(=O)OCCC[Si](Cl)(Cl)Cl
active: Potency [10] 61.7 µM
inactive: Potency [1] | Potency [2] | Potency [3] | Potency [4] | Potency [6] | Potency [7] | Potency [8] | Potency [9]

CCCCOC(=O)C(C)CC (configuration not stated)
inactive: Potency [1] | Potency [2] | Potency [3] | Potency [4] | Potency [5] | Potency [6] | Potency [7] | Potency [9]

O=C(c1ccccc1)c1cc(Cl)ccc1O
active: Potency [10] 25.9 µM
inactive: Potency [1] | Potency [2] | Potency [3] | Potency [4] | Potency [5] | Potency [6] | Potency [7] | Potency [8] | Potency [9]

CCCCCCCCCC(=O)N(C)C
inactive: Potency [1] | Potency [2] | Potency [3] | Potency [4] | Potency [5] | Potency [6] | Potency [7] | Potency [9]

CC1CCCNC1 (configuration not stated)
inactive: Potency [1] | Potency [2] | Potency [3] | Potency [4] | Potency [5] | Potency [6] | Potency [7] | Potency [8] | Potency [9]

CCCCCCCCCCCCCCNCCO
inactive: Potency [1] | Potency [2] | Potency [3] | Potency [4] | Potency [5] | Potency [6] | Potency [7] | Potency [8] | Potency [9]

CC1(C)C(=O)N(Br)C(=O)N1Br
inactive: Potency [1] | Potency [2] | Potency [3] | Potency [4] | Potency [5] | Potency [10] | Potency [6] | Potency [7] | Potency [8] | Potency [9]

ClC/C=C\CCl
inactive: Potency [1] | Potency [2] | Potency [3] | Potency [4] | Potency [5] | Potency [10] | Potency [6] | Potency [7] | Potency [8] | Potency [9]

O=C(O)CCCCCCC(=O)O
inactive: Potency [1] | Potency [2] | Potency [3] | Potency [4] | Potency [5] | Potency [10] | Potency [6] | Potency [7] | Potency [8] | Potency [9]

CC(C)=C1CC[C@@H](C)CC1=O
inactive: Potency [1] | Potency [2] | Potency [3] | Potency [4] | Potency [5] | Potency [10] | Potency [6] | Potency [7] | Potency [8] | Potency [9]

CC(COC(=O)c1ccccc1)OC(=O)c1ccccc1 (configuration not stated)
inactive: Potency [1] | Potency [2] | Potency [3] | Potency [4] | Potency [5] | Potency [6] | Potency [7] | Potency [9]

CC(C)N=C(N)/N=C(\N)Nc1ccc(Cl)cc1
inactive: Potency [1] | Potency [2] | Potency [3] | Potency [4] | Potency [5] | Potency [10] | fluorescence, relative to Rose Bengal [6] 0.432% [at 18.6 µM] | fluorescence, % of fluorescein control [7] -0.0393% [at 18.6 µM] | fluorescence, % of triamterene [8] -0.225% [at 18.6 µM] | fluorescence, % of fluorescent control [9] -0.126% [at 18.6 µM]

Cn1cnc2ncnc(N)c21
inactive: Potency [1] | Potency [2] | Potency [3] | Potency [4] | Potency [5] | Potency [6] | Potency [7] | Potency [8] | Potency [9]

Oc1c(Br)cc(Br)c2cccnc12
inactive: Potency [2] | Potency [4] | Potency [5] | Potency [6] | Potency [7] | Potency [9]
active: Potency [1] 5.96 µM | Potency [3] 6.68 µM

CC(=O)Oc1ccc(C2(c3ccc(OC(C)=O)cc3)Oc3ccccc3NC2=O)cc1
active: Potency [1] 2.37 µM | Potency [10] 23.7 µM
inactive: Potency [2] | Potency [3] | Potency [4] | Potency [5] | Potency [6] | Potency [7] | Potency [9]

C1CC(COCC2CO2)CCC1COCC1CO1 (configuration not stated)
inactive: Potency [1] | Potency [2] | Potency [3] | Potency [4] | Potency [5] | Potency [10] | Potency [6] | Potency [7] | Potency [8] | Potency [9]

CCOC(=O)N1CCC(=C2c3ccc(Cl)cc3CCc3cccnc32)CC1
active: Potency [1] 23.7 µM and 61.1 µM | Potency [3] 68.6 µM | Potency [4] 43.3 µM | Potency [5] 27.3 µM | Potency [10] 29.8 µM and 54.5 µM
inactive: Potency [2] | Potency [6] | Potency [7] | Potency [9]
